Compounds with a hit are over-represented: about 0.98% of the library has one in this group of screens.
Y pestis TopoI: inhibitors of Yersinia pestis topoisomerase I. Y. pestis Topo-I cleavage product accumulation, plate reader. activity, % at 10 µM. hit rate 0.064% among 360,000; in the data active = activity above about 50%, passing the limit was not always enough; inconclusive = no clear call, values can overlap the other calls
UGM FP inh: blocks M. tuberculosis UGM enzyme | P9WIQ1 | purified UGM, fluorescence polarization probe displacement | inhibition, % at 10 µM | hit rate 0.06% among 320,000 | AID 504406; in the data active = inhibition above about 10%, passing the limit was not always enough; inconclusive = no clear call, values can overlap the other calls
Target sequence (P9WIQ1 whole entry, looked up): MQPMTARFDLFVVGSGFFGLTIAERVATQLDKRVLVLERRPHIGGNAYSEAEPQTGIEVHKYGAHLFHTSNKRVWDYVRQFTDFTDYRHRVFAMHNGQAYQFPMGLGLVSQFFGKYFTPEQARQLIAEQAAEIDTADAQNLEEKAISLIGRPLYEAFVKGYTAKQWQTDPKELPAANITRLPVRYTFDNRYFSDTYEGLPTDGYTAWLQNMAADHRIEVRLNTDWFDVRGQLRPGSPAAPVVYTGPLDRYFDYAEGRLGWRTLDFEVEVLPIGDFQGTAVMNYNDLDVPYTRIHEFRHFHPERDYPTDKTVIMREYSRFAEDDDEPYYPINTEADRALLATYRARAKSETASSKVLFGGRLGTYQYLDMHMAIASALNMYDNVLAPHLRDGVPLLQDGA
PfHsp40 yeast: compounds rescuing yeast from Plasmodium falciparum HSP40 toxicity; hit rate 0.68% among 340,000; growth rescue, % at 12.5 µM; S. cerevisiae expressing PfHsp40, growth rescue, ATP luminescence; AID 504582; in the data active = growth rescue above about 28%, passing the limit was not always enough; inconclusive = no clear call, values can overlap the other calls;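 note: yeast W303a lacking pdr1 and pdr3 grown in galactose medium; growth measured after three days at 30 °C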
Mtb bLac sens: beta-lactam sensitization of Mtb H37Rv; hit rate 0.27% among 330,000; inhibition, % at 25 µM; M. tuberculosis H37Rv growth with meropenem, percent inhibition; AID 434955; call rule not given here;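 note: growth measured after seven days incubation then overnight dye step; 0% = bacteria only wells and 100% = bacteria with antibiotic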
FadD28 binding: blocks FadD28 binding to the bisubstrate probe. inhibition, % at 12.5 µM. hit rate 0.22% among 360,000. AID 588549. fluorescence polarization; in the data active = inhibition above about 8.5%, passing the limit was not always enough; inconclusive = no clear call, values can overlap the other calls
Rv3671c protease: inhibits the M. tuberculosis serine protease Rv3671c; P9WHR9; inhibition, % at 5.96 µM; hit rate 0.048% among 320,000; AID 2606; in the data active = inhibition above about 38%;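 note: extracellular domain of Rv3671c used as enzyme; 0% = enzyme with DMSO and 100% = no enzyme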
Numbers without * were called inactive; ? = inconclusive; . = no result shown.

SMILES	Y pestis TopoI	UGM FP inh	PfHsp40 yeast	Mtb bLac sens	FadD28 binding	Rv3671c protease
COc1ccc(OC)c(C(c2c(O)c3ccccc3oc2=O)c2c(C)n(C)n(-c3ccccc3)c2=O)c1 (configuration not stated)	-10	0	46*	-6	-4	6
Oc1c(CN2CCOCC2)cc(COCc2ccccc2)c2cccnc12	14	-2	65*	13	-1	-2
CC(=O)Nc1ccc(CN(C)c2c(C)nc3ccc(C(=O)N(C)Cc4ccccc4)cn23)cc1	16	.	.	.	-5	.
CC(=O)N1c2ccc(S(=O)(=O)NCCC(=O)NCCc3ccc(C)cc3)cc2CC1C (configuration not stated)	15	-2	0	-8	-1	8
CCOC(=O)C1CCCN(C2CC(=O)N(c3ccccc3)C2=O)C1 (configuration not stated)	10	-4	0	1	1	-9
Cc1cccc(NC(=O)CN2C(=O)N/C(=C\c3ccc(-c4cccc(C(=O)O)c4)o3)C2=O)c1	0	3	1	2	43*	-3
O=C(Cn1c(=O)oc2ccccc21)Nc1cccc(Cl)c1	-3	-3	0	-9	11*	-10
COc1cccc(/C=N/Nc2nc(C)cc(=O)[nH]2)c1OC	-1	0	1	-2	13*	12
CC(C)(C)c1ccc(NC(=S)NCc2cccs2)cc1	12	-1	?	57	42*	-4
Cc1cccc(C)c1NC(=O)CSc1nnc(NC(=O)CN2CCOCC2)s1	-1	3	64*	-4	-1	-3
Cc1ccc(S(=O)(=O)N2[C@@H](c3ccc(F)cc3)C(C(=O)O)=CC[C@H]2c2ccc3c(c2)OCO3)cc1	5	7	1	-2	0	-4
Cc1[nH]n(-c2cccc3ccccc23)c(=O)c1/C=N/NC(=O)c1cccc([N+](=O)[O-])c1	-5	5	83*	11	-3	-6
Cc1nc(N/N=C/c2ccccn2)sc1C	.	1	.	94	.	-2
O=C1C=C(c2n[nH]nc2-c2ccccc2)C[C@@H](c2ccc(F)cc2)C1	-3	.	.	.	-1	.
C[C@H]1CN([C@@H](C)CO)S(=O)(=O)c2ccc(Br)cc2O[C@H]1CN(C)C(=O)CCN1CCCCC1	3	.	.	.	-1	.
CCCS(=O)(=O)NC(=O)C1(C)CCN(C(=O)c2cc(F)ccc2C)C1 (configuration not stated)	5	.	.	.	-1	.
Cc1ccnc(SCc2cc(=O)c(OC(=O)c3ccc(S(=O)(=O)N(C)C)cc3)co2)n1	11	5	88*	-5	-2	3
COc1cccc(C(NC(C)=O)c2nc(-c3ccoc3)cs2)c1 (configuration not stated)	3	.	.	.	-3	.
O=C(CSc1ccccn1)N1CCc2ccccc21	5	0	72*	8	1	-10
CCCCc1ccc(-n2c(Cc3cccs3)n[nH]c2=S)cc1	15	0	305*	0	1	5
CC(=NNC(=S)Nc1ccccc1Cl)c1ccccn1	8	.	200*	.	-3	.
Cc1cccc(NC(=S)NNC(=O)c2csc3c2CCC(C)C3)c1 (configuration not stated)	2	.	104*	22	14*	3
C=CCC[C@@H](Cc1ccc(F)cc1)C(=O)OC[C@@H]1CCCN1C(=O)[C@@H](CC=C)CC(=O)N[C@@H](CO)Cc1ccccc1	14	-2	41*	11	-4	0
COC(=O)Cn1cnc(C(=O)Nc2ccc(C)c(C)c2)n1	2	.	0	.	-4	.
CN(CC(=O)Nc1ccccc1)CC(=O)Nc1ccccc1Cl	2	0	1	3	-2	-8
SMILES	Y pestis TopoI	UGM FP inh	PfHsp40 yeast	Mtb bLac sens	FadD28 binding	Rv3671c protease
CCN(CC)c1ccc(/C=c2/sc3nnc(-c4ccccc4C)n3c2=O)cc1	7	9	0	10	1	-17
Oc1ccc(/C=N/Nc2ccc(C(F)(F)F)cn2)c(O)c1	-15	1	421*	10	2	19
Oc1c(Cl)cc(Cl)cc1/C=N/NC(=S)NC1CC2C=CC1C2 (configuration not stated)	8	0	132*	73	?	15
Cc1ccc(NC(=O)C2(C)CCN2C2Cc3ccccc3C2)cc1 (configuration not stated)	28	.	.	.	-2	.
O=C(COC(=O)/C=C/c1cccs1)Nc1ccc(F)cc1	2	-1	0	3	0	7
O=C(NCCCNc1ccc(C(F)(F)F)cc1[N+](=O)[O-])c1cc(F)c(F)cc1Cl	5	-2	0	-4	-6	0
COc1ccc(CN(C)C(=O)COC(=O)c2ccc(-c3ccccc3)cc2)c(OC)c1OC	12	.	68*	.	-3	.
CCOC(=O)C1Nc2ccc(C(=O)O)cc2C2C=CCC12 (configuration not stated)	-6	0	2	-2	21*	11
CC12CN3CC(C)(CN(C1)C3c1ccccc1Cl)C2O (configuration not stated)	-3	1	0	-9	-1	2
COc1ccc(C(CNC(=O)c2cc(S(=O)(=O)N3CCN(c4ccccc4)CC3)ccc2Cl)N(C)C)cc1 (configuration not stated)	-1	-1	0	3	-1	9
CCOC(=O)/C(C#N)=C1\CC2CCC1(C)C2(C)C (configuration not stated)	-4	13*	-1	-3	-2	1
Fc1ccc(COc2ccccc2CNCc2ccncc2)cc1	-1	-1	-1	6	0	-5
COc1ccc(-c2[nH]nc3nc(N4CCN(C(=O)c5ccoc5)CC4)cc(C(F)(F)F)c23)cc1	28	.	.	.	-8	.
Cc1cccc(N2C(=O)NC(=O)/C(=C/c3cc4c(cc3[N+](=O)[O-])OCO4)C2=O)c1	7	11*	1	13	5	6
Cc1ccc(SCc2cc(=O)[nH]c(Nc3nc(C)c4ccc(C)cc4n3)n2)cc1	113*	-1	0	13	-2	-1
Cc1cccc(Nc2nnc(-c3ccc(C(=O)N4C[C@H]5C[C@H](C4)c4cccc(=O)n4C5)cc3)c3ccccc23)c1	36	0	84*	-7	-5	1
COc1ccccc1C(=O)OCC#CCSc1nnc(-c2cccc3ccccc23)o1	52*	-2	3	58	-1	-13
Cc1c(C(c2ccc(O)cc2)c2c(O)c3ccccc3oc2=O)c(=O)n(-c2ccccc2)n1C (configuration not stated)	-10	4	1	-1	-3	7
CCN(CC(=O)Nc1c(F)cccc1F)C(=O)CSCc1ccc(C)cc1	6	.	.	.	-1	.
Cc1noc(C)c1COC(=O)CCCNC(=O)c1ccc(Cl)cc1	-13	-1	1	2	-3	3
O=C(OCC(=O)N1CCc2ccccc21)c1ccccn1	5	-1	-1	1	-4	1
Cc1cc(NC(=S)Nc2ccc(C)c(Cl)c2)n[nH]1	-1	0	57*	9	-23	7
Cc1cccc(S(=O)(=O)NC(=O)C2(C)CCN2C(=O)Cc2cccs2)c1 (configuration not stated)	-2	.	.	.	-19	.
O=C(Cc1n[nH]c(=O)c2ccccc12)OCC(=O)c1ccc2c(c1)OCCO2	2	1	96*	-1	0	-5
CC1(C)CC(NC(=O)c2cccc(S(=O)(=O)Nc3cccc(Cl)c3)c2)CC(C)(C)N1	-8	.	-1	-7	-1	-5
O=C(CCS(=O)(=O)c1ccc(Br)cc1)NCCC1=CCCCC1	14	0	0	14	-4	-4
CCC(=NCCC(c1ccccc1)c1ccccc1)c1c(O)[nH]c(=O)[nH]c1=O	66*	0	1	-1	-2	-5

Assay outcomes (PubChem)
